Source: PubChem
Many of the other results were omitted from the sample, so hits are more common in it than they were.
SF1 inhibitor: inhibitors of human SF-1, primary screen, cell-based, CHO-K1, Gal4-SF-1 LBD, luciferase luminescence; Steroidogenic factor 1 (Homo sapiens), Q13285; AID 525, 2006; CHO-K1 Gal4-SF-1 LBD luciferase reporter; hit rate 0.55% among 65,000; inhibition, % at 10 µM;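 active = inhibition above the mean inhibition of all tested compounds plus 3 SD, cut at about 48% in these data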;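 note: 0% = SF-1 transfected cells with DMSO and 100% = mock-transfected cells lacking SF-1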
* marks the source's active call; other numbers are inactive results.

SMILES	SF1 inhibitor
O=C(CN1CCCC1=O)N1CCOCC1	8.5
CCn1c(=O)cc(OCC(=O)N2CCN(Cc3ccc4c(c3)OCO4)CC2)c2ccccc21	16.8
COc1cc(CN2CCN(c3cc(C)ccc3C)CC2)ccc1O	66.8*
CCn1nc(-c2ccccc2)nc2c(=O)n(C)c(=O)nc1-2	95.4*
O=C(CCn1c(=O)oc2ccccc21)N1CCC2(CC1)OCCO2	-1.0
CCOC(C(=O)OCC(O)CN(CC)CC)(c1ccccc1)c1ccccc1 (stereo not drawn)	-6.1
Cc1ccc(-n2c(O)c(C=NC3CCCC3)c(=O)[nH]c2=O)c(C)c1	-3.6
O=C(Cn1c2c(c(-c3ccccc3Cl)cc1=O)CCC2)N1CCC2(CC1)OCCO2	14.7
COc1cccc(C2=NOC(C(=O)N3CCC4(CC3)OCCO4)C2)c1 (stereo not drawn)	-56.5
Cc1cccc(NC(=O)CSc2nnc([C@@H](N)Cc3c[nH]c4ccccc34)o2)c1C	-12.8
C[C@H]1CCC/C=C/C2C[C@H](O)CC2[C@H](O)/C=C/C(=O)O1 (stereo partly drawn)	79.9*
Cc1cccc(N2C(=O)NC(=O)C3(Cc4cc(C)ccc4N(C)C3)C2=O)c1 (stereo not drawn)	4.4
O=c1cccc2n1CC1CC2CN(C(c2cccc(F)c2)c2sc3ncnn3c2O)C1 (stereo not drawn)	2.1
COC(=O)CC1NC2CCCCC2NC1=O (stereo not drawn)	-14.5
O=C(Cc1ccccc1)N1CCN(CC2CC=CCC2)CC1 (stereo not drawn)	11.6
